Source: PubChem BioAssay AID463173 (ICCB-Longwood Screening Facility, Harvard Medical School, 2010)
Hit rate of the full screen: of about 52,000 compounds, about 4,300 (8.3%) were called active. Only a selection was taken, and actives are over-represented in it overall. Unmarked numbers belong to inactive results. Rule as the data show it: active = survival mostly below about 52% (no sharp cut-off); inactive = mostly above about 56%.

System: DeltatarO mutant
Experiment: growth inhibition of S. aureus wild type versus tarO mutant, primary screen, teichoic acid synthesis inhibitors, RN4220, OD600 (AID 463173)
Settings: OD600, 18 h, hits give low values, screened at 18.75 µg/mL (by protocol)

SMILES	survival
Cc1ccc(Cl)cc1NC(=O)Cn1nnc2sc3c(c2c1=O)CCC(C(C)(C)C)C3 (stereo not drawn)	58%
Cc1ccc2nc(-c3cccs3)c(Nc3ccc4c(c3)OCCO4)n2c1	99%
COc1cc(NC(=O)c2cc(-c3ccc4c(c3)OCO4)on2)cc(OC)c1OC	115%
Cc1ccccc1N(C)S(=O)(=O)c1nnc(NC(=O)c2ccco2)s1	94%
Cc1ccccc1N1CCN(S(=O)(=O)c2nnc(NC(=O)c3ccccc3)s2)CC1	26% (active)
CCN(CC)CCNC(=O)CCn1c(=O)c2cccn2c2cccnc21	87%
CCOc1ccccc1NC(=O)Cc1noc2ccc(C)cc12	48%
Cn1nc(-c2ccc(C(=O)Nc3cccc(C(F)(F)F)c3)cc2)c2ccccc2c1=O	57%
Nc1c(C(=O)Nc2ccccc2)nnn1Cc1ccc(F)cc1Cl	99%
N#CC1=C(N)OC2=C(CCc3ccccc32)C1c1ccccc1 (stereo not drawn)	2% (active)
COc1cc(C(CC(=O)NCCC(C)C)N2Cc3ccccc3C2=O)cc(OC)c1OC (stereo not drawn)	94%
COc1ccc(C(=O)Nc2ccccc2C(=O)OCc2cc(=O)n3c4c(sc3n2)CCCC4)cc1	72%
Cn1c(=O)oc2cc(S(=O)(=O)N3CCCC(C(=O)N4CCN(c5ccc(F)cc5)CC4)C3)ccc21 (stereo not drawn)	92%
COc1cc2[nH]c(=O)n(CCCCCC(=O)N3CCN(c4ccc(Cl)cc4)CC3)c(=O)c2cc1OC	67%
CCOc1ccc(-c2cc(NC(=O)Nc3ccccc3C(F)(F)F)c(C(=O)OC)s2)cc1	60%
COc1ccc(NC(=O)c2ccc(-c3cccc(Cl)c3C)o2)cc1	16% (active)
COC(=O)c1sc2cccc(F)c2c1S(=O)(=O)Nc1ccc(C)cc1Cl	91%
Cc1cccc(-c2noc(-c3cccnc3NCc3ccco3)n2)c1	44% (active)
COC(=O)c1cnn(-c2ccc(C(=O)Nc3ccc(C(C)=O)cc3)cc2)c1N	63%
COC(=O)c1c(NC(=O)c2cc3ccccc3c(=O)o2)sc2c1CCCC2	89%
CCc1ccc(OCCSc2nc3ccccc3n2CC(=O)N2CCCCC2)cc1	40% (active)
CCc1[nH]nc2c1C1(C(=O)Nc3ccc(Cl)cc31)C(C#N)=C(N)O2 (stereo not drawn)	78%
COc1cccc(CNC(=O)c2nn(C)c3c2CSc2ccccc2-3)c1	75%
COc1cc(C(CC(=O)Nc2cccc(C(C)=O)c2)N2Cc3ccccc3C2=O)cc(OC)c1OC (stereo not drawn)	67%
COc1ccc(-c2cc(C)no2)cc1S(=O)(=O)N1CCc2ccccc21	67%
O=C(Nc1cc(-c2nc3ccccc3o2)ccc1Cl)c1ccc(Br)o1	54% (active)
Cc1cccc(N2CCN(C(=O)C3CCN(S(=O)(=O)c4c(C)noc4C)CC3)CC2C)c1 (stereo not drawn)	100%

SMILES	survival
Cc1ccc(-n2ncc(C(=O)NCc3ccccn3)c2C2CCN(C(=O)OC(C)(C)C)CC2)c(C)c1	63%
Cc1cccc(Cn2cccc2CNS(=O)(=O)c2ccc(Br)cc2)c1	76%
Cc1ccc(NC(=O)CCCn2c(=O)c3cccn3c3ccccc32)c(Cl)c1	51%
Cc1oc2ncn(CC(C)C)c(=O)c2c1C(=O)Nc1ccc(Cl)cn1	86%
COc1ccc(C(=O)/C=C\Nc2ccc(S(=O)(=O)N=C(N)N)cc2)cc1OC	76%
Nc1nc(SCc2ccccc2)ns1	53%
Cc1ccc(CN2CCCN(CC(=O)Nc3ccc(C)cc3C)S2(=O)=O)cc1	89%
Cn1c(=O)c2c(nc(SCC(=O)Nc3ccc(F)c(F)c3)n2Cc2ccccc2F)n(C)c1=O	111%
CCOc1ccc(NC(=O)CC2C(=O)N(c3cccc(C)c3)C(=O)N2Cc2cccnc2)cc1 (stereo not drawn)	55%
O=C(Nc1cccc(-c2nc3ccccc3[nH]2)c1)c1c(F)cccc1F	37% (active)
COc1ccccc1CNC(=O)CCC1N=C2c3ccccc3N=C(SCc3ccc(Cl)cc3)N2C1=O (stereo not drawn)	32% (active)
Fc1cccc(NCc2ccccc2-c2nnc(-c3ccccc3Cl)o2)c1	110%
CCOC(=O)N1CCC(NC(=O)c2ccc3c(c2)N(Cc2cc(C)ccc2C)C(=O)c2ccccc2S3=O)CC1 (stereo not drawn)	42% (active)
COc1ccc(-c2nc3ccccc3s2)cc1NC(=O)c1cccc([N+](=O)[O-])c1C	38% (active)
O=C(NC1CC(=O)N(c2ccccc2)C1)c1ccc(S(=O)(=O)N2CCCCC2)cc1 (stereo not drawn)	17% (active)
COc1ccc(C(=O)N(Cc2ccco2)Cc2ccc(C)o2)cc1	71%
O=C(CC1CCCCC1)N1CCN(c2ccccc2)CC1	82%
COc1ccc(Nc2nc(-c3ccccc3)c3cc(Br)ccc3n2)cc1	23% (active)
Cc1ccccc1C(=O)Nc1cccc(C(=O)OCc2cc(=O)n3c(C)csc3n2)c1	87%
CCn1c(SCc2ccccc2Cl)nc(=O)c2c(C(=O)OC)cc(C3CC3)nc21	77%
COc1ccccc1CNC(=O)c1cn(C)c2ccc(S(=O)(=O)N3CCC(C)CC3)cc2c1=O	92%
CCOc1ccc(OCC)c(NC(=O)c2cnn(-c3ccc(F)cc3)c2-n2cccc2)c1	80%
CCCCCNC(=O)CCCCCn1c(=O)[nH]c2ccsc2c1=O	81%
COc1ccc(-c2cc(C(F)(F)F)nc(S(C)(=O)=O)n2)cc1	83%
CCOc1ccc(NC(=O)CCS(=O)(=O)c2ccc3nc(C)sc3c2)cc1	55%
Cc1ccc(-c2cc(C(=O)NCCc3ccccc3)c3ccccc3n2)cc1C	88%
